Experimental data taken from PubChem BioAssay (NCI).
About 79,000 compounds went through this panel and 15% of them were active in at least one assay; those are over-represented in the sample as a whole. The source made the active and inactive calls. Cut-off read from the data, not from the text of the source: active = growth inhibition above about 70%; inactive = the rest.

assay: NCI Yeast Anticancer Drug Screen. Data for the bub3 strain (AID 167); conditions: S. cerevisiae bub3 mutant strain, stronger effect = higher value; at 50.0 µM unless noted
In short: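 Readout: yeast growth inhibition, expressed relative to vehicle-only wells. The test organism is a mutant strain from a panel with lesions in DNA repair or checkpoint genes.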

SMILES	growth inhibition
COc1ccc2c(c1)c(COC(C)=O)c(C)c[n+]2[O-]	22.1% (inactive)
C=C(C)C1CCC2(C)CCC(=O)C(C)=C2C1 (centres undefined)	-6.1% (inactive)
CCOC(=O)C(CC/C=C\c1ccccc1)N1CCC[C@H]1C(=O)OC (some centres undefined)	2.75% (inactive)
Cc1[nH]c2c(ccc3c2ccc2c(=O)c(C)c(C)[nH]c23)c(=O)c1C	-0.3% (inactive)
O/C(=C/c1ncnc2ccccc12)c1cccc(Cl)c1	14.7% (inactive)
CC(=O)OC1CCC2(C)C(CCC3C2C(=O)C(OC(C)=O)C2(C)C3CC3OC4(CCC(C)CO4)C(C)C32)C1 (centres undefined)	-23.9% (inactive)
O=[N+]([O-])c1ccc[nH]1	3% (inactive)
Oc1cc2c(cc1C(Nc1ncccn1)c1ccc3c(c1)OCO3)OCO2 (centres undefined)	19.4% (inactive)
CC(=O)OCC(O)CS(=O)c1ccc(C)cc1 (centres undefined)	-16.1% (inactive)
CCCCCOC(=O)C#CC(=O)OCCCCC	99.8% (active)
CCN(CC)C(=O)Oc1cccc(NC(=O)OC)c1	49.2% (inactive)
Clc1nn2cnnc2c2ncccc12	15.2% (inactive)
CC[N+](CC)(CC)CCOc1nc(OCC[N+](CC)(CC)CC)nc(OCC[N+](CC)(CC)CC)n1	17.1% (inactive)
CCOC(=O)C(=CNc1ccc(OC)cc1[N+](=O)[O-])C(=O)OCC	11.3% (inactive)
CC1Nc2ccccc2C1C (centres undefined)	-59.6% (inactive)
CCOc1ccc2c(c1)S(=O)(=O)OC2=O	5.2% (inactive)
COc1cc2c(cc1OC)C1C(C)c3ccc(OC)c(OC)c3CN1CC2 (centres undefined)	-29.6% (inactive)
Cc1ccc(S(=O)(=O)N2CCC(CCl)N(S(=O)(=O)c3ccc(C)cc3)CC2CCl)cc1 (centres undefined)	3.45% (inactive)
CCCCCC1CC(C(C)=O)CN1c1ccc(F)cc1 (centres undefined)	-1% (inactive)
O=C1OCc2ccccc21	-6.05% (inactive)

SMILES	growth inhibition
O=C(Cc1ccccc1)c1ccccc1C(=O)NCc1ccncc1	9% (inactive)
Cc1ccc(N(C)S(=O)(=O)c2ccccc2)cc1	22.6% (inactive)
CN(/N=C/c1cccs1)c1ccc(Cl)cc1[N+](=O)[O-]	-7.45% (inactive)
COCc1ccc2c(c1)C(O)NC(=O)O2 (centres undefined)	-8.55% (inactive)
Cc1nc(N(C)C)oc(=O)c1CCc1ccccc1	6.9% (inactive)
CN(C)c1cccc2c(S(=O)(=O)NCCCNCCN)cccc12	-21.2% (inactive)
COc1cc(N=Nc2c(N)nc(N)[nH]c2=O)c(OC)cc1Cl	1.35% (inactive)
CC(C)(CO)CNC(=O)C(C)(C)CO	16.8% (inactive)
CCOC(=O)c1ccc(O)c(NC(C)=O)c1	10% (inactive)
CCCn1c(C)nc2c([N+](=O)[O-])cc(C)cc21	13.4% (inactive)
CCC(C)(C)NC(N)=O	8.55% (inactive)
COc1cc(C(=O)N(C)C)cc(OC)c1OC	-4% (inactive)
C=C(COc1ccc(OC)cc1)C(C)(C)C	14.7% (inactive)
CCN(CC(COc1ccc2c(c1)[n+]([O-])nc(N)[n+]2[O-])OC(C)=O)C(C)=O (centres undefined)	25.4% (inactive)
CC1(C)CC[C@]2(C(=O)O)CC[C@]3(C)C(=CC[C@@H]4[C@@]5(C)CC[C@H](OC6OC(CO)C(O)C(O)C6O)C(C)(C)[C@@H]5CC[C@]43C)[C@@H]2C1 (some centres undefined)	82.4% (active)
CCc1ccccc1NC(=O)C(=O)CC(=O)c1sc(Nc2ccccc2Cl)nc1C	-2.65% (inactive)
Cn1c(-c2csc(-c3ccc(Cl)cc3)n2)n[nH]c1=S	6.35% (inactive)
O=c1oc2ccccc2c(O)c1Cc1ccccc1Cc1c(O)c2ccccc2oc1=O	-19.9% (inactive)
Cc1ccc(Nc2cc(C(=O)O)c(Nc3ccc(C)cc3)cc2C(=O)O)cc1	7.85% (inactive)
